Values joined by “and” are separate entries in the source; they are usually repeats but may differ in a detail not shown here. Identical values can stand only once. Active and inactive are the calls of the source. How the source made its calls: active means hit-call score of the fitted dose curve at least 0.9, where 1 is the maximum; inactive means score below 0.9.

Read-out in the assay: CD40, CD40 (gene 958)
The assay is described as follows: BSK_SAg_CD40: BioMAP Diversity Plus: SAg Assay for CD40 Biomarker Activity (AID 2283088). As to conditions: primary human HUVEC with PBMC; actives raise or lower the signal. The protocol: BSK_SAg is a cell-based, multiplexed-readout assay that uses umbilical vein endothelium and peripheral blood mononuclear cells, a human vascular primary cell co-culture, with measurements taken at 24 hours after chemical dosing in a 96-well plate.BSK_SAg_CD40 is one of 10 assay component(s) measured or calculated from the BSK_SAg assay. It is designed to make measurements of enzyme-linked immunosorbent assay, a form of binding reporter, as detected with fluorescence intensity signals by Enzyme-linked immunosorbent assay technology.Data from the assay component BSK_SAg_CD40 was analyzed into 1 assay endpoint. This assay endpoint, BSK_SAg_CD40, was analyzed with bidirectional fitting relative to DMSO as the negative control and baseline of activity. Using a type of binding reporter, gain or loss-of-signal activity can be used to understand changes in the signaling as they relate to the gene CD40. Furthermore, this assay endpoint can be referred to as a primary readout, because this assay has produced multiple assay endpoints where this one serves a signaling function. To generalize the intended target to other relatable targets, this assay endpoint is annotated to the cytokine intended target family, where the subfamily is inflammatory factor.
The levels of cell surface (or secreted, indicated by the prefix "s") biomarker endpoints were measured by ELISA. Overt cytotoxicity to cells in confluent adherent cultures (all systems other than the BT system) was assessed by measuring total protein levels using sulforhodamine B (SRB) staining in parallel cultures at the time of biomarker measurements, indicated as SRB endpoints. For proliferation assays for adherent cell types, individual cell types are cultured at sub-confluence and relative cell numbers quantified by SRB staining at time points optimized for each system (48 h: 3C and CASM3C systems; 72 h: BT and HDF3CGF systems; 96 h: SAg system). SRB was performed by staining cells with 0.1% SRB after fixation with 10% TCA and reading wells at 560 nm.Viability and proliferation of PBMC (T cells) was quantified by Alamar Blue reduction for the SAg and BT systems. For PBMC viability (referred to as PBMC Cytotoxicity within the assay endpoint names), cells were plated (75,000/well in a 96-well plate) and then chemical samples added for 1 h before addition of activators, SEB and TSST-1 (20 ng/mL final concentration each). Cells were incubated for 90 h. Then, Alamar Blue (20 uL/well) (Invitrogen, Cat DAL1100) was added for 6 h, and the plates were read with a fluorescence microplate reader at 546/580 nm (excitation/emission). For PBMC proliferation, cells were plated and activated as above but incubated for only 16 h prior to addition of Alamar Blue. Plates were read after 6 h.
As a reminder, the AC50 is the midpoint of the concentration-response curve, whichever way the signal moves. For the molecule `CC(C)N(C(=O)SCC(Cl)=C(Cl)Cl)C(C)C`, the AC50 was 30.9 µM (active).

`COP(=O)(NC(C)=O)SC` (stereo not given): the result was inactive.

On to `COc1cc(OC)nc(Sc2cccc(Cl)c2C(=O)O)n1`, for which the outcome was inactive.

On to `O=[N+]([O-])c1cc(C(F)(F)F)c(Cl)c([N+](=O)[O-])c1Nc1ncc(C(F)(F)F)cc1Cl`, for which the AC50 is 1.51 µM (active) and 1.86 µM (active).

With `CCOC(=O)CC(SP(=O)(OC)OC)C(=O)OCC` (stereo not given), the outcome was inactive.

On to `CCCOCC(=Nc1ccc(Cl)cc1C(F)(F)F)n1ccnc1`, for which the AC50 was 18.1 µM (active).

Take `C[Si](Cn1cncn1)(c1ccc(F)cc1)c1ccc(F)cc1`: the AC50 was 27 µM (active).

Regarding `CN1COCN(Cc2cnc(Cl)s2)C1=N[N+](=O)[O-]`, the AC50 was 3.79 µM (active).

For `CCOP(=S)(OCC)Oc1ccc2c(C)c(Cl)c(=O)oc2c1`, the outcome was inactive.

As for `CN(C)[C@@H]1C(=O)C(C(N)=O)=C(O)[C@@]2(O)C(=O)C3=C(O)c4c(O)cccc4[C@@](C)(O)[C@H]3[C@H](O)[C@@H]12`, the result was inactive.

`CC(C)=CC1C(C(=O)OCN2C(=O)C3=C(CCCC3)C2=O)C1(C)C` (stereo not given): the AC50 is 20.5 µM (active).

Turning to `C#CC(C)(C)NC(=O)c1cc(Cl)cc(Cl)c1`, the result was inactive.

For `CCCOc1nn(C(=O)NS(=O)(=O)c2ccccc2C(=O)OC)c(=O)n1C`, the outcome was inactive.

For `CCCCOC(=O)c1ccccc1C(=O)O`, the result was inactive.

For `CCOP(=S)(Oc1cnc(C(C)(C)C)nc1)OC(C)C` (stereo not given), the AC50 is 30.8 µM (active).

As to `CCNc1nc(Cl)nc(NC(C)(C)C#N)n1`, the result was inactive.

For the molecule `C[N+]1(C)CCCCC1`, the outcome was inactive.

For `CCOP(=S)(OCC)Oc1ccc([N+](=O)[O-])cc1`, the outcome was inactive.

In the case of `S=C1NCCN1`, the result was inactive.

With `CCOC(=O)COc1cc(-c2nn(C)c(OC(F)F)c2Cl)c(F)cc1Cl`, the outcome was inactive.

Regarding `COP(=O)(OC)OC(Br)C(Cl)(Cl)Br` (stereo not given), the half-maximal activity concentration (AC50) is 30.2 µM (active).

As to `CN(C)C(=O)Nc1cccc(C(F)(F)F)c1`, the outcome was inactive.

For the molecule `Cc1cc(C2CC2)nc(Nc2ccccc2)n1`, the AC50 was 16.2 µM (active).

On to `CCCCSP(=O)(SCCCC)SCCCC`, for which the result was inactive.

Turning to `CC[C@H](C)[C@H]1O[C@]2(C=C[C@@H]1C)C[C@@H]1C[C@@H](C/C=C(\C)[C@@H](O[C@H]3C[C@H](OC)[C@@H](O[C@H]4C[C@H](OC)[C@@H](NC)[C@H](C)O4)[C@H](C)O3)[C@@H](C)/C=C/C=C3\CO[C@@H]4[C@H](O)C(C)=C[C@@H](C(=O)O1)[C@]34O)O2`, the AC50 was 3.34 µM (active).

As for `CNC(=O)Oc1cccc2c1OC(C)(C)O2`, the result was inactive.

`Cc1nn(-c2cc(NS(C)(=O)=O)c(Cl)cc2Cl)c(=O)n1C(F)F`: the outcome was inactive.

In the case of `CNC(=O)ON=C(C)SC`, the outcome was inactive.

Take `O=c1ccc(=O)[nH][nH]1`: the outcome was inactive.

On to `CON=C(C(=O)OC)c1ccccc1CON=C(C)c1cccc(C(F)(F)F)c1`, for which the AC50 is 5.02 µM (active).

`CCC(=NOC/C=C/Cl)C1=C(O)CC(C2CCOCC2)CC1=O` (stereo not given): the outcome was inactive.

As for `C#CCC1=C(C)C(OC(=O)C2C(C=C(C)C)C2(C)C)CC1=O` (stereo not given), the AC50 was 26.5 µM (active).

Take `CNc1cnn(-c2cccc(C(F)(F)F)c2)c(=O)c1Cl`: the AC50 was 11.7 µM (active).

Consider `CCOP(=O)(NC(C)C)Oc1ccc(SC)c(C)c1` (stereo not given), for which the result was inactive.

In the case of `CCc1cccc(CC)c1N(COC)C(=O)CCl`, the AC50 was 20 µM (active).

With `CCC(CC)Nc1c([N+](=O)[O-])cc(C)c(C)c1[N+](=O)[O-]`, the AC50 was 20 µM (active).

On to `CSc1nnc(C(C)(C)C)c(=O)n1N`, for which the result was inactive.

`COc1cccc(C(=O)NN(C(=O)c2cc(C)cc(C)c2)C(C)(C)C)c1C`: the outcome was inactive.

For `CC(COc1ccc(Oc2ccccc2)cc1)Oc1ccccn1` (stereo not given), the outcome was inactive.

For the molecule `CC(C1CC1)C(O)(Cn1cncn1)c1ccc(Cl)cc1` (stereo not given), the outcome was inactive.

Source of the values: PubChem BioAssay (EPA / NIEHS).
